Results taken from PubChem BioAssay (Tox21).
Where “and” joins values, the source holds several entries; their conditions need not be identical. Identical values can stand only once. Results filed as inconclusive are left out. Where a structure was tested more than once in an assay, its records may differ in their call. Calls of active or inactive are those of the source. Unless noted, calls follow the shape of the dose curve; as a rule, active = well fitted curve in the direction sought with a large enough effect in the repeat runs; inconclusive = weak or mixed curves; inactive = no such curve, though single readings can be large; an effect the other way counts as inactive or inconclusive.

How the values were obtained:
[1] = qHTS assay to identify small molecule agonists of the vitamin D receptor (VDR) signaling pathway - cell viability counter screen (AID 743224); also: nearly all actives have a fitted effect of over 50% in size; also: potency is read from the fitted curve at half-maximal effect
How it was run: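 Compounds were pin-transferred onto VDR-bla cells plated 4 h earlier; following 16 h incubation at 37C, cell viability was quantified by CellTiter-Glo luminescence after 30 min at room temperature.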

[2] = qHTS assay to identify small molecule antagonists of the vitamin D receptor (VDR) signaling pathway - cell viability counter screen (AID 743225); also: % is scaled to controls: 0 for no effect and ±100 for the full control effect; nearly all actives have a fitted effect of over 50% in size
How it was run: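 Luminescent cell viability (CellTiter-Glo) in VDR-bla HEK 293T cells after 16 h compound exposure at 37C in the presence of 3 nM final 1-alpha,25-dihydroxy vitamin D3.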

[3] = qHTS assay to identify small molecule agonists of the NFkB signaling pathway (AID 1159509; active = well fitted curve in the direction sought with a large enough effect in the signal ratio in the repeat runs, not every such curve was filed as active; the % refers to the signal ratio; also: series mostly up to about 61 µM; % is scaled to controls: 0 for no effect and ±100 for the full control effect)
How it was run: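 Readout: FRET fluorescence, 405 nm excitation, 460/530 nm emission; beta-lactamase expression disrupts FRET. Cells: ME-180 stably carrying NF-kB-driven bla reporter. Compound exposure 5 hr, 37 C, 5% CO2.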

[4] = qHTS assay to identify small molecule agonists of the NFkB signaling pathway - cell viability counter screen (AID 1159515; calls by dose curve; also: series mostly up to about 61 µM; % is scaled to controls: 0 for no effect and ±100 for the full control effect; nearly all actives have a fitted effect of over 55% in size)
How it was run: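 Parallel cytotoxicity counter screen in ME-180 cells carrying an NFkB-response-element beta-lactamase reporter, 2,000 cells/well. Compound exposure lasted 5 hr at 37 C, 5% CO2. Cell viability was quantified by CellTiter-Glo luminescence.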

[5] = qHTS assay to identify small molecule agonists of the endoplasmic reticulum stress response signaling pathway (AID 1159516; active = well fitted activation curve with a large enough effect in the signal ratio in the repeat runs, not every such curve was filed as active; the % refers to the signal ratio; also: % is scaled to controls: 0 for no effect and ±100 for the full control effect)
How it was run: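 Using a HeLa line with an ESRE-driven beta-lactamase gene, agonist activity was measured by FRET substrate fluorescence (460 and 530 nm emission) after cells were treated with compounds for 5 hr at 37 C and 5% CO2.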

[6] = qHTS assay to identify small molecule agonists of the endoplasmic reticulum stress response signaling pathway - cell viability counter screen (AID 1159517; calls by dose curve;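 also: HeLa cells carrying an ER stress response element beta-lactamase reporter; series mostly up to about 61 µM; % is scaled to controls: 0 for no effect and ±100 for the full control effect; nearly all actives have a fitted effect of over 50% in size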)
How it was run: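 After overnight attachment, ESRE-bla HeLa cells were treated with Tox21 library compounds for 5 hr. CellTiter-Glo luminescence, read 30 min post-addition at room temperature, reported viability.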

[7] = qHTS assay to identify small molecule antagonists of the retinoid-related orphan receptor gamma (ROR-gamma) signaling pathway - cell viability counter screen (AID 1159520); also: % is scaled to controls: 0 for no effect and ±100 for the full control effect; nearly all actives have a fitted effect of over 50% in size
How it was run: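 Cytotoxicity was read from cellular ATP (CellTiter-Glo luminescence) after 16 hr at 37 C with 1 uM doxycycline induction. The inducer was added 2 hr after compound transfer to Tet-on ROR gamma CHO cells.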

[8] = qHTS assay to identify small molecule agonists of the AP-1 signaling pathway - cell viability counter screen (AID 1159525; calls by dose curve; also: nearly all actives have a fitted effect of over 55% in size)
How it was run: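 Intracellular ATP by Cell Titer Glo luminescence (30 min, RT) in the same ME-180 AP-1-bla wells after the 5 h compound exposure at 37 °C. Normalised to tetra n-octyl ammonium bromide and DMSO controls.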

[9] = qHTS assay to identify small molecule agonists of the AP-1 signaling pathway (AID 1159526; calls by dose curve; also: % is scaled to controls: 0 for no effect and ±100 for the full control effect)
[10] = target: Retinoic acid receptor RXR-alpha (Homo sapiens) (UniProt P19793); assay: qHTS assay to identify small molecule agonists of the RXR signaling pathway (AID 1159527; calls by dose curve; also: nearly all actives have a fitted effect of over 35% in size; also: potency is read from the fitted curve at half-maximal effect)
How it was run: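 Beta-lactamase reporter assay, agonist format. Engineered HEK 293T line, charcoal-stripped FBS at 2%, overnight (16 hr) exposure, fluorescence at 460 and 530 nm after 405 nm excitation.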

[11] = qHTS assay to identify small molecule agonists of the RXR signaling pathway - cell viability counter screen (AID 1159529)
How it was run: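 Same-well viability check after the LiveBLAzer FRET read: CellTiter-Glo added, luminescence measured after 30 min at room temperature. Reporter HEK 293T cells had been treated with compounds for 16 hr following a 5 hr preincubation.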

[12] = qHTS assay to identify small molecule antagonists of the retinoid acid receptor (RAR) signaling pathway - cell viability counter screen (AID 1159551); also: % is scaled to controls: 0 for no effect and ±100 for the full control effect; nearly all actives have a fitted effect of over 35% in size
How it was run: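 ATP-based viability, C3RL4 cells, 6 h at 37 C with 1 uM final retinol co-added after compound; luminescence read 30 min post CellTiter-Glo, RT.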

[13] = qHTS assay to identify small molecule agonists of the retinoic acid receptor (RAR) signaling pathway (AID 1159553); also: % is scaled to controls: 0 for no effect and ±100 for the full control effect
How it was run: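 Quantitative high-throughput format: the Tox21 10K library was tested on C3RL4 RARE-luciferase cells for 6 hr at 37 C and 5% CO2, with luminescence measured after a 30 min room-temperature reagent step.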

[14] = qHTS assay to identify small molecule antagonists of the estrogen related receptor (ERR) signaling pathway - cell viability counter screen (AID 1224818)
How it was run: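 Quantitative high-throughput viability counter screen in ERR cells. Compounds (DMSO) incubated 17.5 h at 37 C; read-out was CellTiter-Fluor fluorescence.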

[15] = qHTS assay to identify small molecule antagonists of the estrogen related receptor (ERR) signaling pathway (AID 1224819)
How it was run: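 ERR reporter cell line (NTP) plated at 2,000 cells/well, settled 6 h at 37C/5% CO2, then exposed to LOPAC compounds for 18 h at 37C. One-Glo luciferase luminescence read after 30 min at room temperature.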

[16] = qHTS assay to identify small molecule agonists of the estrogen related receptor (ERR) signaling pathway (AID 1224820); also: % is scaled to controls: 0 for no effect and ±100 for the full control effect
How it was run: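 Luminescence readout (One-Glo, 30 min RT) from NTP-supplied ERR cell line exposed to compounds for 18 h at 37 C. Cells seeded 2,000 per well and pre-incubated 6 h before pin-tool compound transfer.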

[17] = system: estrogen-related receptor alpha (ERRalpha) with PGC-1alpha coactivator, human; assay: qHTS assay to identify small molecule antagonists of the estrogen related receptor signaling pathway with the pleiotropic PPARgamma coactivator (PGC) (AID 1224821; calls by dose curve)
How it was run: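 PGC/ERR reporter cells; 6 h pre-incubation 37 C/5% CO2; pin-tool compound in DMSO, 18 h 37 C; One-Glo added, 30 min RT; luminescence read. qHTS antagonist mode.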

[18] = qHTS assay to identify small molecule antagonists of the estrogen related receptor signaling pathway with the pleiotropic PPARgamma coactivator (PGC) cell viability counter screen (AID 1224822)
How it was run: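 Cytotoxicity in the PGC/ERR cell line is assessed with CellTiter-Fluor, read as fluorescence intensity 30 min after reagent addition, following 17.5 h compound treatment at 37 C.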

[19] = target: Nuclear receptor ROR-gamma (Homo sapiens) (UniProt P51449); assay: qHTS assay to identify small molecule antagonists of the retinoid-related orphan receptor gamma (ROR-gamma) signaling pathway (AID 1159521; also: nearly all actives have a fitted effect of over 50% in size; also: potency is read from the fitted curve at half-maximal effect)
How it was run: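 CHO cells expressing RORγ under a TET-on promoter, luciferase under RORE control. Dox 1 uM final, 16 h; compounds added 2 h prior. Luminescence decrease measured.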

[20] = qHTS assay to identify small molecule antagonists of the retinoic acid receptor (RAR) signaling pathway (AID 1159552)
How it was run: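 Readout: luciferase luminescence, 30 min post-reagent at RT. Setup: C3RL4 RARE reporter cells, compounds plus retinol 1 uM final, 6 hr incubation at 37 C and 5% CO2.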

Chain of Retinoic acid receptor RXR-alpha (Homo sapiens) (P19793 whole entry, looked up): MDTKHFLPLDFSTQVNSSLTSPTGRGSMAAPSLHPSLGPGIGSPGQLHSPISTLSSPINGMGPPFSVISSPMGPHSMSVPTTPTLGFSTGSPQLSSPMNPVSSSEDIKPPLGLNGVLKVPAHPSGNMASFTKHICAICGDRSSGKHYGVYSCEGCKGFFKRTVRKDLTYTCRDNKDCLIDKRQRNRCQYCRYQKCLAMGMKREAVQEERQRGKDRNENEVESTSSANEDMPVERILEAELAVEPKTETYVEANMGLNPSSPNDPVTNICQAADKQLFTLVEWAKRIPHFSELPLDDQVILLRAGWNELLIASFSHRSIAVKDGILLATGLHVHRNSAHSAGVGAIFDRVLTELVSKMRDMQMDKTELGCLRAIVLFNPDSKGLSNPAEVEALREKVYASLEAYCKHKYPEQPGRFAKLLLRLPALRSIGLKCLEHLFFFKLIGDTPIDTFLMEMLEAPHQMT

COCCc1ccc(OCC(O)CNC(C)C)cc1 (configuration not stated)
inactive: Potency [1] | Potency [2] | outcome [3] | outcome [4] | outcome [5] | outcome [6] | outcome [7] | Potency [8] | outcome [9] | Potency [10] | Potency [11] | outcome [12] | Potency [13] | outcome [14] | outcome [15] | outcome [16] | outcome [17] | outcome [18]

COC(=O)c1c(Cl)c(Cl)c(C(=O)OC)c(Cl)c1Cl
inactive: Potency [1] | Potency [2] | outcome [3] | outcome [4] | outcome [5] | outcome [6] | outcome [7] | Potency [19] | Potency [8] | Potency [11] | outcome [12] | outcome [14] | outcome [15] | outcome [16] | outcome [17] | outcome [18]
inactive and 5.49 µM (active): Potency [10]

OC(CCN1CCCCC1)(c1ccccc1)C1CC2C=CC1C2 (configuration not stated)
inactive: Potency [2] | outcome [3] | outcome [4] | outcome [6] | outcome [7] | Potency [19] | Potency [8] | outcome [9] | Potency [10] | Potency [11] | outcome [12] | Potency [20] | Potency [13] | outcome [14] | outcome [18]

CC(C)(CC(=O)O)C(=O)O
inactive: Potency [1] | Potency [2] | outcome [3] | outcome [4] | outcome [5] | outcome [6] | outcome [7] | Potency [19] | Potency [8] | outcome [9] | Potency [11] | outcome [12] | Potency [20] | Potency [13]

Nc1ccc(S(=O)(=O)Nc2ccnn2-c2ccccc2)cc1
inactive: Potency [1] | outcome [3] | outcome [4] | outcome [6] | activity, negative = cytotoxicity [7] 2.08% [at 19 µM] | Potency [19] | viability change, negative = cytotoxic [8] 2.53% [at 15.8 µM] | outcome [9] | Potency [10] | Potency [11] | activity change, negative = cytotoxicity [12] 2.06% [at 19 µM] | activity, negative = inhibition [20] -19.4% [at 19 µM] | Potency [13] | outcome [14] | outcome [18]

CC(C)(C)c1ccc(O)c(O)c1
inactive: outcome [3] | outcome [4] | outcome [5] | outcome [6] | outcome [7] | Potency [8] | Potency [11] | outcome [14] | outcome [18]
active: Potency [1] 25.4 µM | Potency [19] 25.2 µM and 27.3 µM

O=C(O)Cc1ccc(CCNS(=O)(=O)c2ccc(Cl)cc2)cc1
inactive: Potency [1] | outcome [3] | outcome [4] | outcome [5] | outcome [6] | outcome [7] | Potency [19] | Potency [8] | outcome [9] | Potency [11] | outcome [12]

CC1(C)C(O)C(C)(C)C1O (configuration not stated)
inactive: Potency [1] | Potency [2] | outcome [3] | outcome [4] | outcome [5] | outcome [6] | outcome [7] | Potency [19] | Potency [8] | outcome [9] | Potency [11] | outcome [12] | Potency [20] | Potency [13]

O=C(c1ccccc1)C1CCCCC1
inactive: outcome [3] | outcome [4] | outcome [6] | outcome [7] | Potency [19] | Potency [8] | outcome [9] | Potency [10] | Potency [11] | outcome [12] | Potency [20] | Potency [13]
